Mtb betalactam – beta-lactam sensitization of Mtb H37Rv; M. tuberculosis H37Rv growth with meropenem, percent inhibition; inhibition, % at 25 µM; 330,000 tested, 0.27% active; AID 434955; call rule not given here;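 further: growth measured after seven days incubation then overnight dye step; 0% = bacteria only wells and 100% = bacteria with antibiotic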
CCHF vOTU inh – blocks the CCHF virus ovarian tumor domain protease; 370,000 tested, 0.55% active; CCHFV vOTU protease, Pep-AMC fluorescence; AID 651958; inhibition, % at 11.5 µM; further: 0% = vehicle wells with enzyme and 100% = no enzyme wells
Mtb FBA inh – inhibits M. tuberculosis FBA enzyme. P9WQA3. purified M. tuberculosis FBA, fluorescence read-out. inhibition, % at 1 µM. 360,000 tested, 2.3% active; in the data active means inhibition above about 27%;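 further: 0% = vehicle and 100% = reference inhibitor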
Target sequence (P9WQA3 whole entry, looked up): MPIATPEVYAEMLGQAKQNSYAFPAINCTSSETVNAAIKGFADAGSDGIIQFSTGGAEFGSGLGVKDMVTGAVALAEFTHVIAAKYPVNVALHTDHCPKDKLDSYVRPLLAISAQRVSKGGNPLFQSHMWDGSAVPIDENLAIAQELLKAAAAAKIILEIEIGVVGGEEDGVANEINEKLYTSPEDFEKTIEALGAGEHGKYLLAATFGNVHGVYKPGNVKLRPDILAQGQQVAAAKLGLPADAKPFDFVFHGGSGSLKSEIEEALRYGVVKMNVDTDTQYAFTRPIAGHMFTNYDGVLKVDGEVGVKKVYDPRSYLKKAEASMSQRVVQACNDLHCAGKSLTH
RecA intein inh – inhibitors of M. tuberculosis RecA intein splicing; P9WHJ3; cell-free RecA intein splicing, fluorescence; inhibition, % (no concentration beside the values); 290,000 tested, 0.75% active; in the data active means inhibition above about 30%; inconclusive means no clear call, values can overlap the other calls;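 further: 0% = vehicle wells and 100% = reference inhibitor control wells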
GDH-TPI inh – counter-screen for M. tuberculosis FBA inhibitors: GDH-TPI coupled enzymes | GDH-TPI coupled enzyme counterscreen, NADH absorbance | inhibition, % at 4.8 µM | 360,000 tested, 1.2% active | AID 588335;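 further: 0% = DMSO wells and 100% = wells lacking the enzyme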
GFP chromo cs – counter-screen GFP chromophore formation inhibition. shares compounds with RecA intein inh. cell-free GFP chromophore formation, fluorescence. EC50, µM. 2,100 tested, 83% active; call rule not given here
An asterisk follows results filed as active; ? = inconclusive; · = not tested or not shown. A selection: hits, their analogues and other compounds. The true share with any hit is near 4.2%. Unless noted, no stated cut-off is given here; in the data, active means inhibition above about 30%; inactive means the rest.

SMILES	Mtb betalactam	CCHF vOTU inh	Mtb FBA inh	RecA intein inh	GDH-TPI inh	GFP chromo cs
COc1cccc(-n2nc(C#N)c(Cl)cc2=O)c1	·	6	17	73*	17	21*
CCc1nnc(NC(=O)Cc2ccc(OC)cc2)s1	0	14	2	-1	2	·
Cc1cc(C)c(C(CC(=O)c2cccs2)C(C#N)C#N)c(C)c1 (stereo not given)	16	13	1	83*	-4	8.6*
CCN(CC)S(=O)(=O)c1ccc(NN=C(C#N)C#N)cc1	-5	9	-7	38*	17	27*
Cc1nc2c(c(=O)n1CCC(C)C)c1nc3ccccc3nc1n2CC1CCCO1 (stereo not given)	-2	2	19	-5	5	·
CN(C)Cc1cn(-c2cccc(-c3noc4c3C(=O)N(CC(=O)N3CCOCC3)CC4)c2)nn1	·	1	·	·	·	·
O=C(c1ccc2[nH]c3c(c2c1)CCCC3)N1CCN(c2ccc(F)cc2)CC1	58	1	-1	5	4	·
CC1=NN(Cc2ccccc2)C(=O)/C1=C\c1ccc(N(C)C)cc1	-8	8	-16	94*	6	?
CCn1c2ccc(C)cc2c2nnc(SCCN3CCOCC3)nc21	-4	-4	-3	-1	27	·
COc1ccc(C(=O)c2ccc(OC)cc2OC)cc1	4	5	-2	1	6	·
CC(C)[C@H](NC(=O)[C@H](Cc1ccccc1)NC(=O)OC(C)(C)C)C(=O)N1CCC2CCN(S(=O)(=O)c3ccccc3)CC21 (stereo not given in full)	·	7	·	·	·	·
CCCC1CCC2(CCC(=O)N2CCO)CC1 (stereo not given)	·	1	·	·	·	·
Cc1c(C2Nc3ccccc3C2C)[nH]c2ccccc12 (stereo not given)	·	5	·	·	·	·
COc1ccc2c(c1)[C@@H](NC(=O)c1ccncc1)[C@@H]1Cc3ccccc3[C@H]21	·	3	·	·	·	·
Cc1ccc(SCc2cc(=O)n(C)[nH]2)cc1	0	-6	-1	95*	5	19*
COc1ccc(OC)c(S(=O)(=O)Nc2ccc(C(=O)Nc3cc(C)on3)cc2)c1	·	-5	·	·	·	·
Cc1ccc(-n2nc(C)c3c(C)c(CCC(=O)NC(C)c4ccccc4)c(C)nc32)cc1 (stereo not given)	-3	6	3	0	7	·
CN(CC(=O)Nc1ccc(N2CCOCC2)cc1)CC(=O)Nc1cccc(C#N)c1	-5	1	0	-6	7	>38
CCOC(=O)c1[nH]c2ccc(OC)cc2c1NC(=O)c1ccc(OC)c(OC)c1	-4	6	0	5	3	·
O=C1C(Cl)=C(NCCN2CCCCC2)C(=O)c2ccccc21	63	·	-11	48*	12	26*
O=C(Cc1c[nH]c2ccccc12)Nc1ccc(Nc2cccnc2)c(-c2cccc(Cl)c2)c1	·	5	·	·	·	·
Cc1[nH]nc2c1C1(CCN(C(=O)OCc3ccccc3)CC1)C(C#N)=C(N)O2	1	-1	4	80*	7	30*
O=S1(=O)c2ccc(Br)cc2OC[C@H](Cc2ccccc2)N1Cc1cn(CCC2OCCCO2)nn1	·	-2	·	·	·	·
CC1=Nc2cccc3cccc(c23)N1C	6	3	1	78*	14	>38
CSc1nnc(NC(=O)c2nc(S(=O)(=O)Cc3ccccc3)ncc2Cl)s1	-4	7	-1	72*	13	30*
SMILES	Mtb betalactam	CCHF vOTU inh	Mtb FBA inh	RecA intein inh	GDH-TPI inh	GFP chromo cs
Cc1nn(-c2ccccc2)c2c1C(c1cccs1)C(C#N)=C(N)O2 (stereo not given)	0	·	7	92*	19	9.8*
COc1cccc(NC(=O)c2nc(S(C)(=O)=O)ncc2Cl)c1	99	8	-6	63*	1	25*
O=C(Nc1ccccc1)C1=C(c2ccccc2)S(=O)(=O)CCS1(=O)=O	·	6	-2	94*	-3	1.5*
COCc1cc(C)nc(Nc2ccccc2C)c1C#N	-9	·	-2	-1	-6	·
Cc1ccc(-c2nc(CN3CCCC(C(=O)N4CCOCC4)C3)c(C)o2)cc1 (stereo not given)	-1	-6	3	44*	-6	>38
Cc1ccccc1CS(=O)(=O)c1snnc1C	-16	2	1	44*	-1	>38
Oc1ccc(C2C=C(c3ccc(F)cc3)Nc3ncnn32)cc1 (stereo not given)	·	3	3	-351	14	·
CCOC(=O)c1ccc(NC2=CC(=O)C(=O)c3ccccc32)cc1	100	11	1	42*	-1	2.7*
CCCCCC(=O)Cc1cc(O)cc2c1C(=O)Oc1cc(O)c(C(=O)O)c(CCCCC)c1O2	-5	·	·	66*	·	7.2*
N#Cc1ccc(-n2c(-c3ccccc3)nnc2-c2ccccc2)cc1C#N	5	7	0	50*	2	17*
CC(C)C[C@@H]1COc2cc(Br)ccc2S(=O)(=O)N1Cc1cn(Cc2ccc(C(F)(F)F)cc2)nn1	·	14	·	·	·	·
COc1ccc(C2NC(=O)NC3=C2CCc2ccccc23)cc1 (stereo not given)	23	·	34*	47*	11	33*
COc1cc(C(c2c(C)[nH][nH]c2=O)c2c(C)[nH][nH]c2=O)ccc1OS(=O)(=O)c1ccc(C)cc1	-5	-6	-4	98*	4	0.44*
O=C1C(=O)N(CCCn2ccnc2)C(c2ccc(Br)cc2)/C1=C(\O)c1ccc2c(c1)OCCO2 (stereo not given)	-2	23	4	1	19	·
CCS(=O)(=O)c1ncc(Cl)c(C(=O)Nc2ccc(S(=O)(=O)N3CCC(C)CC3)cc2)n1	-6	24	1	96*	10	1.4*
O=[N+]([O-])c1ccc(S(=O)(=O)c2cccc(C(F)(F)F)c2)nc1	100	·	3	50*	2	30*
CCCCOc1cccc(C(=O)NCCc2ccccc2-c2ccccc2CCC(=O)NCc2ccccc2)c1	·	0	·	·	·	·
Nc1ccc2oc(-c3cccc(Br)c3)nc2c1	98	·	3	-2	15	·
CCCNC(=O)c1nnsc1S(=O)c1ccc(Cl)cc1 (stereo not given)	·	15	1	55*	0	39*
O=C(/C(=C\c1ccccc1)c1nc2ccccc2[nH]1)c1ccc(Cl)cc1	8	8	1	17	11	·
COc1cc2c(cc1OC)-c1c3c(cc4c1[C@@H](C2)N(C)CC4)OCO3	94	3	14	44*	7	21*
COc1ccc(C(c2c(C)[nH][nH]c2=O)c2c(C)[nH][nH]c2=O)cc1Br	-3	-3	-4	98*	-6	0.59*
CC(=O)N1CCc2cc(Br)c(S(=O)(=O)CCC(=O)N3CCN(c4ccccn4)CC3)cc21	·	-1	·	·	·	·
